Results: PubChem BioAssay AID588689 (Southern Research Specialized Biocontainment Screening …, 2011)
Screen size: about 340,000 compounds; about 1,000 (0.29%) were called active. Rule as the data show it: inconclusive = inhibition above about 29% without an active follow-up result; inactive = below that. Not all results are given here. Entries with a potency or affinity are not part of this list.

Biological target: Genome polyprotein (Dengue virus type 2 (strain 16681-PDK53)) (UniProt P29991)
Experiment: flavivirus cap methylation enzyme inhibition – biochemical, confirmation dose response, primary screen (AID 588689)
Details: Dengue-2 NS5 methyltransferase capping enzyme assay, at 25 µM, stronger effect = higher value
[1] = measured here: pilot screen replicate inhibition

Sequence of Genome polyprotein (Dengue virus type 2 (strain 16681-PDK53)) (P29991 whole entry, looked up): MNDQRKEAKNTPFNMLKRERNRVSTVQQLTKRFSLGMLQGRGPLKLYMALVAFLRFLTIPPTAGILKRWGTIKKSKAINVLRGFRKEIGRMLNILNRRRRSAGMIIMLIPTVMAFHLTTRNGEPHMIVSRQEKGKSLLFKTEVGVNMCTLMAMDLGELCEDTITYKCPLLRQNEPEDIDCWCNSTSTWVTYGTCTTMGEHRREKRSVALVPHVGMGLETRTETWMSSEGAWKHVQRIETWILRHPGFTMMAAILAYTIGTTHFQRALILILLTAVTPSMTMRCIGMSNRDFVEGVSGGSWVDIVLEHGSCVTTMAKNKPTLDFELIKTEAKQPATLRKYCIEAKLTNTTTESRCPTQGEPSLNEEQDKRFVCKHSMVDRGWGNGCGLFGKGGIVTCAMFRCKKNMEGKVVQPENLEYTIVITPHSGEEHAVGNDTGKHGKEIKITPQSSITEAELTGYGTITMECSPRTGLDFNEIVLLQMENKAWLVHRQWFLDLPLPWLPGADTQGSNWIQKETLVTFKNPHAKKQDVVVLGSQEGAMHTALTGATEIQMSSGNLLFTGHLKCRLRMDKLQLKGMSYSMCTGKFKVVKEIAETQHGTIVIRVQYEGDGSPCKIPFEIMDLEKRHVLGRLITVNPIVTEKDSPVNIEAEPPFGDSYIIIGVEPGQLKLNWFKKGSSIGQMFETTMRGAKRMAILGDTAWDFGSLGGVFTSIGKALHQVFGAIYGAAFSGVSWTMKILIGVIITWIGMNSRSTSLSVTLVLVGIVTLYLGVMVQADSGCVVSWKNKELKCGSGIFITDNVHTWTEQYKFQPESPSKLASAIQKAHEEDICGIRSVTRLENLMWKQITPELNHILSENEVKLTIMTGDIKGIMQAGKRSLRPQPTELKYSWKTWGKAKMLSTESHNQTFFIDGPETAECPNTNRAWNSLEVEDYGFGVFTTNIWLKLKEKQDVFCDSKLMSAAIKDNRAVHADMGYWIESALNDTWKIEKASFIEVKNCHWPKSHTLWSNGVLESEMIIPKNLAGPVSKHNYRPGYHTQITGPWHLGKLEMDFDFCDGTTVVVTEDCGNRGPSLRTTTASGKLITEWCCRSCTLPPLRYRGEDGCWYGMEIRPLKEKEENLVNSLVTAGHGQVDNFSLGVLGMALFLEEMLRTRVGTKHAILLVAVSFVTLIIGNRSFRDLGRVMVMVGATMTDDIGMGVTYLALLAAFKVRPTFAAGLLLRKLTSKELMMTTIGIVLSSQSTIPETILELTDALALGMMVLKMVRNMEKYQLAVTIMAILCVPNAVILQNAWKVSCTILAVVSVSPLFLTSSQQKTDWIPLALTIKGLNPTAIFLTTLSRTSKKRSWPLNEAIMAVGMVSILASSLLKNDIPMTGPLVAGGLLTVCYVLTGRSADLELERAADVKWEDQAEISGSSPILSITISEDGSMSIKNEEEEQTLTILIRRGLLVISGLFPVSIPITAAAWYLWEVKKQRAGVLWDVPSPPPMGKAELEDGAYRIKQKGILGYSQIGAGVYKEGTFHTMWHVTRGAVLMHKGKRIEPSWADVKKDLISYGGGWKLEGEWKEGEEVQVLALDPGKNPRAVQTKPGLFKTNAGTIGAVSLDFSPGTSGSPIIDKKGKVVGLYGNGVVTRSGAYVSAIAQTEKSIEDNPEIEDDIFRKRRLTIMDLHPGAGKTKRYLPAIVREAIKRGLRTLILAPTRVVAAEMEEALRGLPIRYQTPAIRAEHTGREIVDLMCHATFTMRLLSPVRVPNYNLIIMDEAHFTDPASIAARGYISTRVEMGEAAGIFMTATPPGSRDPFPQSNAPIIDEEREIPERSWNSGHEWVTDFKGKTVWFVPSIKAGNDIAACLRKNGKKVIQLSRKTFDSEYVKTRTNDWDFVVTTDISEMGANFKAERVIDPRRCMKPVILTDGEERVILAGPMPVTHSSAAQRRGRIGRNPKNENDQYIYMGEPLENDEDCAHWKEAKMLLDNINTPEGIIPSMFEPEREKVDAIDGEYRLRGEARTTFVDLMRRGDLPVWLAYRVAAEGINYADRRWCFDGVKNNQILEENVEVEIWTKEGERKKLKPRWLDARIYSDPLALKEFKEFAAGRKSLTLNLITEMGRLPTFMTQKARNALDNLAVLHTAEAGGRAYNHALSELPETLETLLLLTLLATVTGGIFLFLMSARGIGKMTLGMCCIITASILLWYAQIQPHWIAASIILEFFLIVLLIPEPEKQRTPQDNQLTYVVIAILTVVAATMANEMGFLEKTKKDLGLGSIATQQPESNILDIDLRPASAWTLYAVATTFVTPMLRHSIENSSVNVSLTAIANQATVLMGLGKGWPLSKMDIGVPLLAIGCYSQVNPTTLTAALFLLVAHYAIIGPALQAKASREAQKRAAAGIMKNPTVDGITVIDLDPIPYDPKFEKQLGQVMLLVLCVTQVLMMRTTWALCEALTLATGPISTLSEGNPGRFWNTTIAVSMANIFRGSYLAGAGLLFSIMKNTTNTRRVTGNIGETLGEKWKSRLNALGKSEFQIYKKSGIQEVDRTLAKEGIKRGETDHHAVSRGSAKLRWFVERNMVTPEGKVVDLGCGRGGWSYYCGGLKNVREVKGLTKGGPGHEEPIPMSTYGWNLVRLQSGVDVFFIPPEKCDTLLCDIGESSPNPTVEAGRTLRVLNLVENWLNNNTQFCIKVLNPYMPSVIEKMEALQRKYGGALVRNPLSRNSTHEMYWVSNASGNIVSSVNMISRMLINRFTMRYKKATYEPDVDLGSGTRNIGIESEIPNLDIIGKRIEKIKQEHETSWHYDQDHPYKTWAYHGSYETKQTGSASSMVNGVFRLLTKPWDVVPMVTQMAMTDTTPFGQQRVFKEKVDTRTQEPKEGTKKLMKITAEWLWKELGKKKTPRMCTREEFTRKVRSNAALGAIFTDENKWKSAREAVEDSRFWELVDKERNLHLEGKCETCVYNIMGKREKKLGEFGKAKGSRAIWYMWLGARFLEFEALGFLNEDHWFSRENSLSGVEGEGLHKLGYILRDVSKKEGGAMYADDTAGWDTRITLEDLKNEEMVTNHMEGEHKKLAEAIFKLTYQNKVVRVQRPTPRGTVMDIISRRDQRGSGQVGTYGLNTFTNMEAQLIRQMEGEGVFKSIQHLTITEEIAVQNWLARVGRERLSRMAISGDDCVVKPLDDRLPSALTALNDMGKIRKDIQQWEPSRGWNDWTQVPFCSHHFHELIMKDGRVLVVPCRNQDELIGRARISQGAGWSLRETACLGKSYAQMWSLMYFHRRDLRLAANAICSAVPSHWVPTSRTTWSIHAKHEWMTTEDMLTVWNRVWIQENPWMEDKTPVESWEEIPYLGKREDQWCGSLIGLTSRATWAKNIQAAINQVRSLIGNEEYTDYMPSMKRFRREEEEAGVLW

Row | Structure (SMILES) | inhibition | inhibition [1] [%]
1 | C=CCOc1ccc(/C=C/C(=O)OCC(=O)NCCCc2ccccc2)cc1 | 0% (inactive) | 
2 | Cn1c(NC(=O)c2ccc(C(C)(C)C)cc2)cc(=O)n(C)c1=O | 2.78% (inactive) | 
3 | O=C(c1cccnc1)N1CCN(CCCc2ccccc2)CC1 | -7.9% (inactive) | 
4 | Cc1ccc(NC(=O)COc2cccc(/C=C3\SC(=S)N(CCC(=O)O)C3=O)c2)cc1Cl | 0.88% (inactive) | 
5 | O=C(O)CCN1C(=O)/C(=C\c2cccc(OCc3ccccc3)c2)SC1=S | 40.6% (inactive) | 
6 | COc1cccc(/C=C2\SC(=S)N(CCC(=O)Nc3ccc(O)cc3)C2=O)c1 | 3.49% (inactive) | 
7 | COc1ccc(/C=C2/SC(=S)N(CCC(=O)O)C2=O)cc1 | 4.79% (inactive) | 
8 | O=C(COC(=O)c1cc(S(=O)(=O)N2CCOCC2)ccc1F)NCc1ccc2c(c1)OCO2 | -7.39% (inactive) | 
9 | C/C(CCc1ccccc1)=N/NC(=O)C(=O)NC(C)c1ccccc1 (stereo not drawn) | -9.31% (inactive) | 
10 | O=C(c1cnn(-c2ccccc2)c1)c1ccccc1O | 4.45% (inactive) | 
11 | CCc1cc(C(=O)Cc2cnn(-c3ccccc3)c2)c(O)cc1O | 5.45% (inactive) | -6.54
12 | O=C(Cc1ccc(Br)cc1)Nc1nc2ccccc2[nH]1 | 3.24% (inactive) | 
13 | COc1cccc(C(=O)N/N=C/c2ccc(OC)c(COc3ccccc3C(N)=O)c2)c1 | 3.25% (inactive) | 
14 | C=CCn1c(SCC(=O)NC(=O)NCCC)nnc1C1CCCCC1 | 3.46% (inactive) | 
15 | O=C1c2ccccc2CCC12OC2c1ccc([N+](=O)[O-])cc1 (stereo not drawn) | -3.43% (inactive) | 
16 | CCOc1ccc(-c2cn(-c3ccc(OC)cc3)c(SC)n2)cc1 | -2.59% (inactive) | 
17 | CCOc1ccc(C(=O)CSc2nnc(C3CC3)n2C)cc1 | -4.8% (inactive) | 
18 | CCSc1nc2cc(OC)c(OC)cc2c(=O)n1CC | 2.71% (inactive) | 
19 | COc1ccc(C(c2c(O)nc(SC)n(C)c2=O)c2c(O)nc(SC)n(C)c2=O)cc1O | -4.46% (inactive) | 
20 | COc1cccc(C(c2c(O)nc(SC)n(C)c2=O)c2c(O)nc(SC)n(C)c2=O)c1 | 16.2% (inactive) | -1.21
21 | CCn1c(SCC(N)=O)nnc1-c1ccc(OC)c(OC)c1 | -2.41% (inactive) | 
22 | COCCn1c(C)nnc1SCC(=O)NNC(=O)c1ccc(Br)cc1 | -3.23% (inactive) | 
23 | O=C(ONC(=O)C1C2C=CC(C2)C1C(=O)NOC(=O)c1ccccc1)c1ccccc1 (stereo not drawn) | -1.55% (inactive) | 
24 | O=C(CC1SCCNC1=O)Nc1ccccc1Cl (stereo not drawn) | 0% (inactive) | 

Row | Structure (SMILES) | inhibition | inhibition [1] [%]
25 | COc1ccccc1C(=O)NCC(=O)N/N=C/c1cn[nH]c1-c1ccccc1 | -1.82% (inactive) | 
26 | Cc1c(OC(C)C(=O)NCC(O)c2ccccc2)ccc2c3c(c(=O)oc12)CCCC3 (stereo not drawn) | 2.62% (inactive) | 
27 | CC(C)N1CCc2c(sc(NC(=O)c3ccc([N+](=O)[O-])o3)c2C(N)=O)C1 | -6.69% (inactive) | 
28 | CN1CCc2c(sc(NC(=O)c3ccc([N+](=O)[O-])o3)c2C(N)=O)C1 | 6.69% (inactive) | 
29 | COc1ccc(C(CNC(=O)c2ccc(-c3ccccc3Cl)o2)N2CCCC2)cc1 (stereo not drawn) | 1.14% (inactive) | 
30 | NS(=O)(=O)c1ccc(CCNC(=O)Nc2ccc(Cl)c(Cl)c2)cc1 | -1.37% (inactive) | 
31 | CCc1c(C(=O)N2CCOCC2)csc1C | -2.41% (inactive) | 
32 | O=C(c1ccccc1)c1cn[nH]c1-c1ccccc1O | -2.78% (inactive) | 
33 | Cc1nc(COC(=O)c2ccc(CO)cc2)cs1 | -2.35% (inactive) | 
34 | COc1ccc(C(=O)OCc2csc(C)n2)c(O)c1 | -2.19% (inactive) | 
35 | COc1ccc(OC)c(C(=O)CCCCC(=O)c2cc(OC)ccc2OC)c1 | 2.88% (inactive) | 
36 | COc1ccc(OC)c(C(=O)CCCC(=O)c2cc(OC)ccc2OC)c1 | 5.23% (inactive) | 
37 | CCCCc1c(C(=O)O)cc(OC)cc1C(=O)O | 5.73% (inactive) | 
38 | CCCCCc1cc(OC)cc2c1C(=O)OC(C)(C)O2 | 1.32% (inactive) | -1.23
39 | Cc1nc2c([nH]1)C1(CCN(Cc3ccccc3)CC1)C(C#N)=C(N)O2 | 12.1% (inactive) | 
40 | O=C(c1ccncc1)N(Cc1cc2ccccc2[nH]c1=O)C1CCCCC1 | -1.6% (inactive) | 
41 | Cc1ccc(NS(=O)(=O)c2ccccc2)c(NS(=O)(=O)c2ccccc2)c1 | 13.2% (inactive) | 
42 | COc1ccc(S(=O)(=O)NC2CC3CCC2C3)cc1 (stereo not drawn) | -4.66% (inactive) | 
43 | Cc1c(CCC(=O)O)c(=O)oc2cc3occ(-c4ccc(Cl)cc4)c3cc12 | 18.3% (inactive) | 
44 | Cc1c(CC(=O)O)c(=O)oc2c(C)c(OCc3ccc(F)cc3Cl)ccc12 | 1.96% (inactive) | 
45 | COc1cccc(-c2coc3cc4oc(=O)c(CCC(=O)O)c(C)c4cc23)c1 | 9.7% (inactive) | 
46 | Cc1c(CC(=O)O)c(=O)oc2c(C)c3occ(-c4ccc(Br)cc4)c3cc12 | 26.1% (inactive) | 
47 | COc1cccc(-c2coc3c(C)c4oc(=O)c(CC(=O)O)c(C)c4cc23)c1 | 1.96% (inactive) | 
48 | COc1ccccc1COc1ccc2c(C)c(CCC(=O)O)c(=O)oc2c1C | 7.18% (inactive) | 

Row | Structure (SMILES) | inhibition | inhibition [1] [%]
49 | Cc1c(CCC(=O)O)c(=O)oc2cc3occ(-c4ccc(Br)cc4)c3cc12 | 17.7% (inactive) | 
50 | COc1ccc(-c2coc3c(C)c4oc(=O)c(CCC(=O)O)c(C)c4cc23)cc1 | 11.8% (inactive) | 
51 | CCC[C@@H](CN1CCC[C@H]1CN1C(N)=NC[C@@H]1Cc1ccccc1)N1C[C@@H]([C@H](C)CC)N(CCc2ccc(Cl)c(Cl)c2)C1=N | -10.2% (inactive) | 
52 | COc1ccc(-n2c(=O)cc(N3CC(C)OC(C)C3)[nH]c2=O)cc1 (stereo not drawn) | -3.21% (inactive) | 
53 | N#Cc1ccc(OCc2nnc3n2CCCCC3)cc1 | -1.53% (inactive) | 
54 | CCOCCn1c(CN2CCN(C(c3ccccc3)c3ccccc3)CC2)nc2c1c(=O)n(C)c(=O)n2C | -5.88% (inactive) | 
55 | COc1ccc(NC(=O)Nc2ccc3c(c2)CCC3)cc1 | 1.61% (inactive) | 
56 | CCC(=O)OCCNc1cc(Sc2nc3ccccc3[nH]2)c2nonc2c1[N+](=O)[O-] | 29.8% (inactive) | 
57 | Cc1nnc(Sc2cc(NCCCO)c([N+](=O)[O-])c3nonc23)s1 | 18.5% (inactive) | 
58 | Cc1ccc(Sc2cc(NCCCO)c([N+](=O)[O-])c3nonc23)cc1 | 16.2% (inactive) | 
59 | CCCC(=O)OCCNc1cc(Sc2nc3ccccc3[nH]2)c2nonc2c1[N+](=O)[O-] | 20.4% (inactive) | 
60 | CN(CCO)c1cc(Sc2nc3ccccc3s2)c2nonc2c1[N+](=O)[O-] | 48.2% (inactive) | 
61 | Cc1nnc(Sc2cc(NCCO)c([N+](=O)[O-])c3nonc23)s1 | 1.46% (inactive) | 
62 | C[C@@H]1CC=C[C@@H]2[C@H]1C(=O)N(Cc1ccccc1)[C@H]2c1cccc(C#Cc2ccccc2)c1 | -4.3% (inactive) | -5.45
63 | CC(C)=CCC(C)(C)C1OCCN1C(=O)c1ccccc1 (stereo not drawn) | -7.18% (inactive) | 
64 | Cc1cc(Br)ccc1NC(=O)CN(C)C(=O)C1CCN(C(=O)c2ccc(Cl)cc2)CC1 | -3.75% (inactive) | 
65 | O=C1OC(c2ccccc2)c2ccc3ccccc3c21 (stereo not drawn) | -10.9% (inactive) | 
66 | CCOc1ccc2c(C)c(Cl)c(=O)oc2c1 | -0.69% (inactive) | 
67 | OCCN1CCN(c2cc(-c3ccccc3)c3ccccc3n2)CC1 | -4.36% (inactive) | 
68 | Cc1ccc(NC(=O)COC(=O)c2c(C)nn(-c3ccccc3)c2C)cc1 | 7.29% (inactive) | 
69 | C=CCOc1ccc(/C=C2\SC(=S)N(N3CCOCC3)C2=O)cc1 | -7.66% (inactive) | 
70 | Cc1ccc(/C=C2\SC(=S)N(CCC(=O)NNS(=O)(=O)c3ccc(C)cc3)C2=O)cc1 | -5.09% (inactive) | 
71 | CC(=O)NN1C(=O)/C(=C\c2ccccc2)SC1=S | -3.17% (inactive) | 
72 | COc1cccc(-n2nnnc2SCC(=O)NCc2ccco2)c1 | -6.77% (inactive) | 

Row | Structure (SMILES) | inhibition | inhibition [1] [%]
73 | O=C(NCCc1c[nH]c2ccccc12)c1ccco1 | -0.82% (inactive) | 
74 | O=C(CNC(=O)C(c1ccccc1)c1ccccc1)N/N=C\c1ccc(C(=O)O)cc1 | 0% (inactive) | 
75 | Cc1ccc(S(=O)(=O)N2CCN(S(=O)(=O)N3CCOCC3)CC2)cc1C | 2.05% (inactive) | 
76 | COc1ccc(/C=N/NC(=O)c2cc(C)n(-c3ccccc3)c2C)cc1OC | -10.9% (inactive) | 
77 | Cc1cc(/C=N/NC(=O)c2ccccc2F)c(C)n1-c1ccccc1 | -8.18% (inactive) | 
78 | O=C(CCc1ccc(S(=O)(=O)N2CCOCC2)cc1)N/N=C/c1ccc(F)cc1F | -6.07% (inactive) | 
79 | O=C(CCN1CCN(c2ccccc2)CC1)N/N=C/c1ccccc1O | -10.4% (inactive) | 
80 | CCn1c(C)nc2cc(C(=O)N/N=C/c3cccc(OC)c3O)ccc21 | -3.68% (inactive) | 
81 | CCn1c(C)nc2cc(C(=O)N/N=C/c3cccc(O)c3O)ccc21 | -0.82% (inactive) | 
82 | COc1ccc(/C=N/NC(=O)CCN2CCN(c3ccccc3)CC2)c(OC)c1OC | -0.66% (inactive) | 
83 | O=C(CCc1ccc(S(=O)(=O)N2CCOCC2)cc1)N/N=C/c1cccc(O)c1 | -1.28% (inactive) | 
84 | CCOC(=O)CN1C(=O)N[C@@H](c2cccs2)C(C(=O)OC)=C1C | -0.8% (inactive) | 
85 | Cn1ccnc1C(=O)c1cc(SCC(=O)NC2CC2)nc2ccccc12 | 0.73% (inactive) | 
86 | O=C(NCc1nnnn1-c1ccc(F)cc1)c1cc2ccccc2o1 | 9.89% (inactive) | 
87 | CCCCCCCCN1[C@@H](CC(=O)OCC)c2cc(C(F)(F)F)ccc2S1(=O)=O | -6.14% (inactive) | 
88 | CC(C)COc1cccc(C(=O)N(C)CC(=O)Nc2cccc3ccccc23)c1 | -6.94% (inactive) | 
89 | Cc1cccc(CC(=O)Nc2ccon2)c1 | -7.18% (inactive) | 1.51
90 | NS(=O)(=O)c1ccc(N/N=C/c2ccc(O)cc2O)c([N+](=O)[O-])c1 | 27.2% (inactive) | 
91 | O=[N+]([O-])c1ccc(N/N=C/c2cccc(O)c2O)c(S(=O)(=O)N2CCOCC2)c1 | 6.18% (inactive) | 
92 | COc1cc(/C=N/Nc2ccc([N+](=O)[O-])cc2S(=O)(=O)N2CCOCC2)cc(OC)c1OC | -2.58% (inactive) | 
93 | NS(=O)(=O)c1ccc(N/N=C/c2ccccc2C(=O)O)c([N+](=O)[O-])c1 | 4.52% (inactive) | 
